Each structure is given as a SMILES string. The panel holds about 83,000 compounds, 20% with a hit somewhere; the sample as a whole holds those more often.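 A percent growth of 40 corresponds to 60% growth inhibition; 0 means no net growth; -100 means all cells died. Active threshold: below 10.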 The source made the active and inactive calls.

In the test the test system is SR leukemia. Kind of test: NCI-60 one-dose screen, 48 h (100 = growth as untreated, 0 = no growth, -100 = all killed). As to conditions: 10 µM unless noted. The procedure:
Growth inhibition of the SR human tumor cell line is measured as a screen for anti-cancer activity. Cells are grown in 96 well plates and exposed to the test compound for 48 hours. Compounds are tested at a single concentration, which is 10^-5 M for most compounds. The reported endpoint is percent growth (GI% or GIPRCNT), where numbers from 0 - 100% represent growth inhibition, and numbers from -100% - 0 represent cell death. For example, a value of 40 represents 60% growth inhibition. A value of 0 means no net growth occurred over the course of the experiment. A value of -40 indicates 40% of cells at the beginning of the experiment died by the end of the experiment. A value of -100 means all cells are dead at the end of the experiment.
NCI-60 Human Tumor Cell Lines Screen was performed using the standard one-dose NCI protocol, which is described in more detail at https://dtp.cancer.gov/discovery_development/nci-60/default.htm.
Compounds with GIPRCNT values below 10 were considered active. Activity score was based on GIPRCNT using the following formula: […]
Score is 0 for GIPRCNT values of 100 or above, 50 for GIPRCNT values of 0, and 100 for GIPRCNT values of -100.
Take `CN(C)c1ccc(N=Nc2ccc3ccccc3c2)cc1`: the growth was 61.8% (inactive). Turning to `CC[C@]12C=CCN3CC[C@@]4(c5ccc(OC)cc5N(C)[C@H]4[C@@](O)(C(=O)OC)[C@@H]1OC(=O)CCC(=O)O[C@H]1CC[C@H]4[C@@H]5CCC6=CC(=O)CC[C@@H]6[C@H]5CC[C@]14C)[C@@H]32`, the growth was 10.5% [100 µM] (inactive). The same measure for `COc1ccc(OC)c(NC=O)c1`: 83.3% (inactive); for `COc1cc2c(c(Br)c1N)-c1cc(Br)c(N)cc1C2=O`: 47.2% (inactive).

As for `CC(=O)OC[C@]12CC[C@@H]([C@@H](C)C(N)=O)[C@@H]1[C@H]1CC[C@@H]3[C@@]4(C)CC[C@H](OC(C)=O)C(C)(C)[C@@H]4CC[C@@]3(C)[C@]1(C)CC2`, the growth is 10.8% [100 µM] (inactive). For the molecule `Cc1cccc(C[C@H](NC(=O)Nc2ccc(Cl)cc2F)C(=O)N[C@@H]2C(=O)N3C[C@H](O)C[C@H]3C(=O)N3CCCC[C@H]3C(=O)N[C@@H](C)C(=O)N3C[C@H](C)C[C@H]3C(=O)O[C@H]2C)c1`, the growth is 11% (inactive). For `Cc1nc(Cl)c2c(n1)N(C)c1ccc(Cl)cc1C(C)C2` (stereo not given), the growth was 83.2% (inactive). The same measure for `CCCCCn1c(C)cc(/C=C\c2ccc3cc(C)ccc3[n+]2C)c1C`: 9.57% (active); for `O=S(=O)(NCCCNc1nccc(-c2c(-c3cccc(F)c3)nc3occn23)n1)c1cccc2ccccc12`: 50.7% (inactive). The same measure for `CC[C@]12C=CCN3CC[C@@]4(c5ccc(OC)cc5N(C)[C@H]4[C@@](O)(C(=O)OC)[C@@H]1OC(=O)CCC(=O)N[C@H](Cc1c[nH]c4ccccc14)C(=O)OC)[C@@H]32`: 26% [100 µM] (inactive). With `CCCOc1ccc(-c2nc(-c3ccc(N)cc3)cs2)cc1` the figure was 73.9% (inactive); with `Oc1cc(Nc2ccnc3cc(Cl)ccc23)c2ncccc2c1`, 37% (inactive); with `N#C/C(C(=O)c1ccccc1)=C1/C(=O)Nc2ccc(F)cc21`, 118% (inactive). For `COc1cc(OC)c(/C=C/C(=O)c2c(N)cc(OC)cc2OC)c(OC)c1`, the growth was 29.2% (inactive). The same measure for `COc1ccc(C(=O)CSc2nccc(Nc3ccc(C(=O)O)cc3)n2)cc1`: 91.4% (inactive).

Take `COc1cc2c(=O)[nH]c3cc([N+](=O)[O-])ccc3c2cc1[N+](=O)[O-]`: the growth was 32.2% (inactive). With `O=C(Nc1ccccc1)Nc1ccc(C(=O)/C=C/c2ccc(N3CCCC3)cc2)cc1` the figure was 98.9% (inactive); with `O=[N+]([O-])c1cc(CCl)ccc1OCCBr`, 102% (inactive). The same measure for `COc1ccc2c(c1)C(C)Cc1c(Cl)ncnc1N2C` (stereo not given): -2.06% (active). The same measure for `CCCCCn1sc(=O)n(Cc2ccc(CNC(=O)OCc3ccc4cccc(O)c4n3)cc2)c1=O`: 4.06% (active).

On to `Nc1nnc(CSc2nnc3n(Cc4ccccc4)c(=O)c4c5c(sc4n23)CCCC5)s1`, for which the growth is 84% (inactive).

With `Cc1ccc(NC(=O)N[C@@H](Cc2cc(F)cc(F)c2)C(=O)N[C@@H]2C(=O)N3CCC[C@H]3C(=O)N3CCCC[C@H]3C(=O)N[C@@H](C)C(=O)N3C[C@H](C)C[C@H]3C(=O)O[C@H]2C)cc1`, the growth is 31.3% (inactive). With `CSc1nc(N)c(N=Nc2ccc(S(=O)(=O)Nc3nnc(C)s3)cc2)c(=O)[nH]1` the figure was 110% (inactive); with `CC1(C)CC[C@]2(C(=O)O)CC[C@]3(C)C(=CC[C@@H]4[C@@]5(C)C/C(=C/c6cccnc6)[C@H](O)C(C)(C)[C@@H]5CC[C@]43C)[C@@H]2C1`, 37.3% [100 µM] (inactive). As for `c1ccc(-c2nc(N3CCCNCC3)c3nc(-c4ccccc4)oc3n2)cc1`, the growth is 0.248% (active). The same measure for `C=C(C)[C@@H]1CC[C@]2(c3ncc(C)o3)CC[C@]3(C)[C@H](CC[C@@H]4[C@@](C)(CCC#N)[C@H](C(=C)C)CC[C@]43C)[C@@H]12`: 14.9% [100 µM] (inactive); for `O=C(COc1cccc(/C=C2\Oc3ccccc3C2=O)c1)c1ccc([N+](=O)[O-])cc1`: 80.9% (inactive). Turning to `CCc1ccc(C2=C/C(=C/c3ccccc3)C(=O)N2CCc2ccc(S(N)(=O)=O)cc2)cc1`, the growth was 96.9% (inactive). The same measure for `CCOC(=O)COc1ccc2c(c1)O/C(=C\c1ccc(O)cc1)C2=O`: 93.8% (inactive); for `O=S(=O)(/N=c1/n(-c2ccccc2)nc2n1CCN2C1=NCCN1)c1ccc(-c2ccccc2)cc1`: 67.4% (inactive); for `CC(C)C1=NOC(=O)C1=Cc1cn(-c2ccccc2)nc1-c1ccc(Cl)cc1`: -22% (active).

Regarding `COc1c(B(O)O)cccc1-c1nc2ccc3[nH]ncc3c2c2c1CCC2`, the growth was 67.8% (inactive). `CC(C)[C@H]1COC(=O)N1[C@@H]1C(=O)N([C@@H](CCC(=O)N2CCN(C3CCCC3)CC2)C(=O)N[C@@H]2CCCc3ccccc32)[C@@H]1/C=C/c1cccc(Cl)c1`: the growth is 19.2% (inactive).

Regarding `O=C(NCCO)c1cccnc1`, the growth is 103% (inactive). The same measure for `Cc1ccc2c(n1)C(=O)C(Cl)=C(Nc1ccc(N3CCN(C)CC3)cc1)C2=O`: -5.05% (active); for `COc1ccc2c(c1)c(-c1noc(-c3cn(C)c4ncc(F)cc34)n1)cn2C`: 83.8% (inactive). The same measure for `C[N+](C)(C)c1ncnc2[n-]cnc12`: 107% (inactive); for `O=C1COCCN1c1ccc(NCc2cn(Cc3cccc4ccccc34)c3ccccc23)cc1`: 74.5% (inactive); for `COc1c(C(C)=O)c(OCCCCOc2c(C(C)=O)c(OC)c3ccoc3c2OC)c(OC)c2occc12`: 72.7% (inactive). The same measure for `CC[C@@H]1NC(=O)[C@@H]2CCCCN2C(=O)[C@@H]2CCCN2C(=O)[C@@H](NC(=O)[C@H](Cc2cc(F)cc(F)c2)NC(=O)Nc2ccc(C3CC3)cc2F)[C@H](C)OC(=O)[C@@H]2C[C@@H](C)CN2C1=O`: 15.1% (inactive).

The values are drawn from PubChem BioAssay (NCI).
